PABP FP inh: PABP poly(A) RNA binding inhibitors, primary screen, biochemical, fluorescence polarization, uHTS; calls only at 35 µM; AID 2014, 2009; Polyadenylate-binding protein 1 (Homo sapiens), P11940; hit rate 1% among 290,000;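 further: calls also rest on retests at 20 µM and on dose response follow-up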
Target sequence (P11940 whole entry, looked up): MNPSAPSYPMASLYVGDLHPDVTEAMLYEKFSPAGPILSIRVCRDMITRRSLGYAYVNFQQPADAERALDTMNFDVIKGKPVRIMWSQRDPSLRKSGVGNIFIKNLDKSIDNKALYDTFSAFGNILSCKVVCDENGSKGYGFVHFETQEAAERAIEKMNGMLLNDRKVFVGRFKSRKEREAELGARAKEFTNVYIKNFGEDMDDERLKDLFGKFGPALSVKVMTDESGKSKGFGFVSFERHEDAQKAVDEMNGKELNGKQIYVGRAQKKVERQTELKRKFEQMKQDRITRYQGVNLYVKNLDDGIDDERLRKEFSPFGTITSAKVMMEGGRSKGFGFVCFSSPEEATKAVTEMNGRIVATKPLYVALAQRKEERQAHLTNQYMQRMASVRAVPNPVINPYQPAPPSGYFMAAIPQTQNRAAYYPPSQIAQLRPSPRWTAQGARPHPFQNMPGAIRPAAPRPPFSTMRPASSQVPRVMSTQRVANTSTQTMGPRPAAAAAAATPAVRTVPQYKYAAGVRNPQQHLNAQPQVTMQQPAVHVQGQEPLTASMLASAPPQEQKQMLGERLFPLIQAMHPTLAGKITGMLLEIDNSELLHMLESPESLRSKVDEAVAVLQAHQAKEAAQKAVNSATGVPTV
PHOSPHO1 inh: PubChem AID 1565 | Phosphoethanolamine/phosphocholine phosphatase (Homo sapiens), Q8TCT1 | hit rate 1.1% among 290,000 | inhibition, % at 13.3 µM | recombinant PHOSPHO1, absorbance phosphatase assay; in the data active means inhibition above about 60%
APOBEC3G inh: APOBEC3G DNA deaminase inhibitors, primary screen, biochemical, fluorescence, single-stranded DNA substrate, uHTS; inhibition, % at 20 µM; hit rate 0.28% among 330,000; DNA dC->dU-editing enzyme APOBEC-3G (Homo sapiens), Q9HC16; recombinant A3G, ssDNA deamination FAM/TAMRA fluorescence;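 active means inhibition of at least 40% at 20 µM, with no more than 30% in the related APOBEC3A deaminase screen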;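 further: plate controls were DMSO wells with A3G for no effect and wells lacking A3G enzyme for full effect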
eIF4H inh: human eIF4H binding inhibitors, primary screen, translation initiation inhibitor project, biochemical, uHTS, fluorescence polarization; Eukaryotic translation initiation factor 4H (Homo sapiens), Q15056; eIF4H fluorescence polarization binding assay; inhibition, % at 35 µM; hit rate 0.94% among 290,000;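 further: calls also rest on retests at 20 µM and on dose response follow-up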
APOBEC3A inh: APOBEC3A ssDNA deaminase inhibitors, primary screen, selectivity assay for APOBEC3G inhibitor project, biochemical, FAM/TAMRA oligo cleavage fluorescence. hit rate 0.41% among 330,000. inhibition, % at 20 µM. recombinant A3A, FAM/TAMRA ssDNA deamination fluorescence. DNA dC->dU-editing enzyme APOBEC-3A (Homo sapiens), P31941;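 active means at least 40% inhibition at 20 µM here, with at most 30% in a related deaminase screen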;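 further: plate controls were A3A with DMSO for no effect and wells lacking A3A enzyme for full effect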
PABP1 MLLE inh: inhibitors of PABP1 MLLE–PAM2 peptide binding, primary screen, biochemical, fluorescence polarization, FITC-PAM2, GST-MLLE; Polyadenylate-binding protein 1 (Homo sapiens), P11940; inhibition, % at 20 µM; hit rate 0.36% among 360,000; AID 588489, 2011; in the data active means inhibition above about 35%, passing the limit was not always enough;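 further: plate controls were DMSO wells with GST-MLLE for no effect and wells lacking GST-MLLE protein for full effect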
Starred values were filed as active, the others as inactive; i = inactive; ? = inconclusive; . = no result shown; + = active, no number. A selection: hits, their analogues and other compounds. The true share with any hit is near 2.6%. Unless noted, how the calls were made is not given here.

SMILES	PABP FP inh	PHOSPHO1 inh	APOBEC3G inh	eIF4H inh	APOBEC3A inh	PABP1 MLLE inh
Cc1cc(C)c(S(=O)(=O)c2ccccc2)c(N2CCOCC2)n1	i	49	-1	-10	3	-13
COC(CNC(=O)c1ccc(CS(=O)(=O)c2ccc(Br)cc2)o1)OC	i	29	0	12	1	9
CCc1cc(C(=O)NNC(=S)NC(C)c2ccccc2)cs1 (stereo unspecified)	i	65*	2	11	3	1
CCOC(=O)N1CCN(C(=O)c2cccc(S(=O)(=O)Nc3ccccc3Cl)c2)CC1	.	.	-8	.	-3	-4
CCCn1nc(C(=O)Nc2ccc(S(=O)(=O)Nc3nccs3)cc2)c2ccccc2c1=O	+	-1	-5	58*	-1	-39
CCOc1ccccc1CNC(=O)CCn1ccc2cc(S(=O)(=O)N3CCCCC3)ccc21	i	18	-5	-12	-6	2
O=C(CSc1nc2c(sc3ccccc32)c(=O)n1CCc1ccccc1)NCc1ccco1	i	-3	-6	12	0	-14
Cc1ccc(NC(=O)c2c3c(nc4ccccc24)CCC3)cc1	i	17	-4	0	4	-40
O=C(O)c1ccc(COc2ccc3ccccc3c2/C=C2/NC(=O)N(Cc3ccc(F)cc3)C2=O)cc1	i	45	.	18	.	-9
Oc1ccc(/C=N/n2cc(-c3ccccc3)[nH]c2=S)cc1	i	2	1	0	-11	43*
S=c1nn[nH]n1C12CC3CC(CC(C3)C1)C2	i	102*	20	-7	-7	12
CC1(C)CC(NS(=O)(=O)c2ccc(Cl)cc2)CC(C)(C)N1	i	14	-1	-10	-3	0
COc1cc(OC)cc(C(=O)N[C@H](C(=O)NCc2cccs2)C(C)C)c1	i	33	-6	1	0	-4
S=C(Nc1ccc2c(c1)OCO2)Nc1ccccc1Cl	i	-1	-5	44	0	33
CCCC[C@H]1COCCS(=O)(=O)N1Cc1ccc(Br)cc1	i	4	-13	-5	-1	-12
O=C(CSc1ccsc1[N+](=O)[O-])N1CCN(c2ccc(Cl)cc2)CC1	+	-4	3	77*	16	3
CCn1c(-c2ccco2)n[nH]c1=S	i	41	29	-3	-3	12
Oc1c(Br)cc(/C=N/n2c(-c3ccccc3)n[nH]c2=S)c(Br)c1O	+	-28	.	85*	.	.
CCc1nc2ccccc2c(C(=O)Nc2ccc(F)cc2)c1C	i	9	-2	-6	1	-2
O=C1CC(c2ccco2)Sc2nc3ccccc3n21 (stereo unspecified)	+	106*	-5	89*	1	-51
Cn1cccc1/C=C1\CCC/C(=C\c2cccn2C)C1=O	+	28	-27	52*	-13	i
O=C1/C(=C/c2ccco2)Cc2ccccc21	+	-5	3	80*	7	-1
Cc1c(Cl)cccc1NC(=S)NCCc1ccc(Cl)cc1	i	40	-10	-11	-8	10
Nc1cccc2c1C(=O)N(c1ccccc1)C2=O	.	.	-7	.	-2	48*
COC(=O)C(C#N)(CCC(=O)c1ccccc1)CCC(=O)c1ccccc1	.	.	.	.	.	-4
SMILES	PABP FP inh	PHOSPHO1 inh	APOBEC3G inh	eIF4H inh	APOBEC3A inh	PABP1 MLLE inh
COc1cc(/C=C/C(=O)Nc2nnc(C(C)(C)C)s2)cc(OC)c1OC	i	24	6	-13	-8	41*
N=c1c(C(=O)NCCc2ccccc2)cc2c(=O)n3ccccc3nc2n1Cc1ccco1	i	39	1	93*	4	0
CCc1ccc(C2CC(=O)N3CN(c4ccccc4)CSC3=C2C#N)cc1 (stereo unspecified)	i	86*	40	0	0	-40
C=CCn1c(C)cc(C(=O)COC(=O)c2ccc3c(c2)NC(=O)CS3)c1C	i	-2	5	47	7	15
CN1CCN(C(=O)c2ccc3c(=O)n(Cc4ccco4)c(=S)[nH]c3c2)CC1	i	69*	-2	-10	-3	-70
Cc1ccc(-n2c(-c3cc(-c4ccco4)[nH]n3)n[nH]c2=S)c(Br)c1	+	19	8	?	-1	-75
Cc1cccc(C)c1NC(=O)C/C(N)=N/O	i	-21	-12	-3	-2	10
CCOc1ccc(NC(=O)Cn2ncc3ccccc32)cc1	i	-28	-5	-4	-1	-11
COc1ccc(-c2ccc(CCC(=O)O)n2NC(=O)c2ccc(O)cc2)cc1	i	63*	-11	-3	-4	0
Cc1n[nH]c2ccc([N+](=O)[O-])cc2c1=O	.	.	.	.	.	-7
CCc1noc(C)c1C(=O)N1CCCSC1=Nc1ccccc1C(C)C	.	.	-1	.	0	8
CC(Oc1ccc(Cl)cc1Cl)C(=O)Nc1ccc(O)cc1 (stereo unspecified)	i	18	-3	2.6*	0	10
O=C(c1cc(COc2ccc(F)cc2F)on1)N1CCN(C2CCCC2)C(=O)C1	i	48	-5	2	-4	11
CCOCC(=O)Nc1nc2ccc(C)cc2s1	i	4	-2	-3	1	41*
Cc1nc(NC(=O)c2ccccc2)sc1-c1csc(NCCc2ccccc2)n1	i	62*	-4	29	0	-74
CC(=O)c1ccc(Nc2nc(C(C)N)cs2)cc1 (stereo unspecified)	.	.	.	.	.	1
Cc1ccc(NC(=S)N2CCC(c3nc4ccccc4s3)CC2)cc1	i	44	-10	2	3	-78
COc1ccc(OC)c(NC(=O)COC(=O)c2cc3c(s2)CCC3)c1	?	22	34	?	76	-5
N#Cc1ccccc1Sc1ccccc1N	i	28	-6	-8	-2	2
